# This is a sample that favours compounds with a hit; in the whole collection about 3.7% have one here.
# VDR inhibitor: Inhibitors of the vitamin D receptor (VDR): qHTS; 400,000 compounds, 0.93% hits; VDR-SRC2-3 peptide fluorescence polarization, 2 h; Vitamin D3 receptor (Homo sapiens), P11473; Potency, µM, inactives show max response, negative = inhibition, actives largely listed as inhibitors; also: potency is read from the fitted curve at half-maximal effect; % is scaled to controls: 0 for no effect and ±100 for the full control effect
# Target sequence (P11473 whole entry, looked up): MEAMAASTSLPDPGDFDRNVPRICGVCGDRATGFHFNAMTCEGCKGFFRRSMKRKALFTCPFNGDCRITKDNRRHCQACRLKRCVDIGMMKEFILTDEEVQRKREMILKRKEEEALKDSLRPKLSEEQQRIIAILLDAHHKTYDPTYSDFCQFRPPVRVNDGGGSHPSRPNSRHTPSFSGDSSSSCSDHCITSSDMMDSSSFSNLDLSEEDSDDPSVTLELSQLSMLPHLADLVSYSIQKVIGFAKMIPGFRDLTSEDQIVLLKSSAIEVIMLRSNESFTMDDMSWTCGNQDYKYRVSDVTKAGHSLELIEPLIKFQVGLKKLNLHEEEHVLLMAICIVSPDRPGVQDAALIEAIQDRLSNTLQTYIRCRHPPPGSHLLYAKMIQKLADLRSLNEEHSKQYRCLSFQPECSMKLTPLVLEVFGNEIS
#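 Fluorescence polarization assay of small-molecule disruption of VDR binding to coregulator peptide SRC2-3. Compounds and controls pin-transferred, then read after 2 h incubation at ambient room temperature.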
# TCR activator: Activators of T cell receptors: qHTS campaign. 330,000 tested, under 10 active. primary human leukocytes, anti-CD3, IL-2 HTRF, 48 h. AID 504894, 2011. Potency, µM (highest dose often 9.22 µM), inactives show at the highest dose activation of IL-2 secretion, usual class: activators; also: % of control where 0% means no effect
#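 Using a-CD3 beads without co-stimulation, primary human leukocytes were exposed to compounds for 48 hr. An HTRF IL-2 kit measured the cytokine, with europium-to-d2 energy transfer producing emission at 665nm upon 320nm excitation.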
# PLK1 PBD inh: qHTS for Inhibitors of PLK1-PDB (polo-like kinase 1 - polo-box domain): Primary Screen | Serine/threonine-protein kinase PLK1 (Homo sapiens), P53350 | Plk1 PBD binding of FITC phosphopeptide, fluorescence polarization | Potency, µM, without a hit: max response, negative = inhibition, actives largely listed as inhibitors | 360,000 compounds, 2.8% hits | AID 720504, 2013; also: potency is read from the fitted curve at half-maximal effect; series mostly up to about 57 µM; % is scaled to controls: 0 for no effect and ±100 for the full control effect; nearly all actives have a fitted effect of over 65% in size
# WRN inhibitor: qHTS for Inhibitors of WRN Helicase. 360,000 compounds, 0.46% hits. WRN helicase unwinding, fluorescent forked duplex, kinetic. AID 651768, 2012. Bifunctional 3'-5' exonuclease/ATP-dependent helicase WRN (Homo sapiens), Q14191. Potency, µM (highest dose often 114 µM), for the others: at the highest dose activity change, negative = inhibition, hits mostly inhibitors; also: potency is read from the fitted curve at half-maximal effect; % is scaled to controls: 0 for no effect and ±100 for the full control effect; nearly all actives have a fitted effect of over 55% in size
#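 Enzyme (20 nM final) and test compound sit together 15 min at room temperature before substrate addition. Substrate is a single-forked duplex oligonucleotide (100 nM) labelled with fluorophore and quencher, with 2 mM ATP; helicase unwinding raises red fluorescence, read kinetically.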
# PI5P4K alpha inh: qHTS for Inhibitors of phosphatidylinositol 5-phosphate 4-kinase (PI5P4K). Phosphatidylinositol 5-phosphate 4-kinase type-2 alpha (Homo sapiens), P48426. PI5P4Kalpha enzyme, ADP-Glo luminescence, 60 min; hits give low values. max response, %. 330,000 compounds, 1.2% hits. AID 652105, 2013; active = max response of -50% or lower; inconclusive = between -30% and -50%; inactive = -30% or higher; also: value at the top dose of about 77 µM; % is scaled to controls: 0 for no effect and ±100 for the full control effect
#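 Compounds were pin-transferred onto PI5P4Kalpha and substrate in HEPES pH 7.4 buffer with EGTA, CHAPS and 5% DMSO. ATP (5 microM final) started the reaction, which ran 60 minutes at room temperature before ADP-Glo detection.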
# FEN1 inh: qHTS Assay for the Inhibitors of Human Flap endonuclease 1 (FEN1). P39748. Recombinant FEN1 flap cleavage, fluorescence, 15 min. Potency, µM (titrated, usually from 114 µM), without a hit: at the top dose activity change, negative = inhibition, most hits filed as inhibitors. 390,000 compounds, 0.35% hits. AID 588795, 2011; also: potency is read from the fitted curve at half-maximal effect; % is scaled to controls: 0 for no effect and ±100 for the full control effect; nearly all actives have a fitted effect of over 65% in size
#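 FEN1 at 10 nM, compound pretreatment for 15 min (room temperature), 50 nM final substrate to initiate; endpoint reads at 0 and 15 min; DMSO-only plates used as vehicle background.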
# * = called active by the depositor; ? = inconclusive; · = not tested or not shown; ! = not active in a repeat; [ ] = dose if it differs, or a comment. Unless noted, calls follow the shape of the dose curve; as a rule, active = well fitted curve in the direction sought with a large enough effect; inconclusive = small, poorly fitted or top-dose-only effect, or another doubt; inactive = no such curve, though single readings can be large; an effect the other way counts as inactive or inconclusive.
SMILES,VDR inhibitor,TCR activator,PLK1 PBD inh,WRN inhibitor,PI5P4K alpha inh,FEN1 inh
COc1cc(NC(=O)c2cnc(N)s2)cc(C(=O)Nc2cccc(C(F)(F)F)c2)c1,14%,-1%,-9%,-7%,1,56µM*
O=C1NC(=S)S/C1=C/c1ccc(OC(=O)c2ccco2)cc1,-6%,-2%,?,-12%,-62*,-1%
Cc1sc2nc(SCC(=O)N(C)C)[nH]c(=O)c2c1C,7%,4%,-6%,-7%,7,-4%
Cc1nn(C)c(C)c1NC(=O)c1ccc(Cl)cc1,-14%,-2%,30µM*,4%,-10,-11%
COc1ccc(CNC(=O)CN2C(=O)C(c3ccccc3)Oc3cccnc32)cc1 (centres undefined),10%,-1%,-2%,-5%,0,10%
CCN1/C(=C/C=C/c2oc3ccc4ccccc4c3[n+]2CC)Oc2ccc3ccccc3c21,?,-3%,81%,?,-74*,?
C#CCOCCOCCOCCNc1nc(N2CCN(C(=O)CCCCCCCCCCNC(=O)Cn3cc(CCCCCN)nn3)CC2)nc(N2CCN(C(=O)CCCCCCCCCCNC(=O)Cn3cc(C[C@@H](C)O)nn3)CC2)n1,36%,0%,33%,25µM*,-65*,79µM*
COc1ccc(-n2cc(-c3ccc(OC)c(OC)c3)[nH]c2=S)cc1,-15%,-2%,24µM*,-3%,-14,-17%
Cc1c(Cl)cnc(NC(=O)COC(=O)c2ccncc2)c1Cl,-21%,4%,-24%,?,?,-2%
COc1ccc(CN2CCNC(=O)C2CC(=O)NC2CCCC2)c(C)c1C (centres undefined),?,-1%,9.5µM*,9%,?,-10%
CC1(C)CC(=O)c2sc(NS(=O)(=O)Cc3ccccc3)nc2C1,?,-5%[46.1 µM],24µM*,3%,·,-13%
Cc1ccc(-n2ncc(C(=O)NCCCN3CCc4ccccc4C3)c2C2CCN(C(=O)OC(C)(C)C)CC2)c(C)c1,1%,·,·,·,·,-5%
COCCNC(=S)Nc1ccc(N2CCOCC2)c(S(=O)(=O)Nc2ccc(Cl)cc2)c1,·,·,2.4µM*,13%,?,·
COc1cc(Nc2nc(SCc3ccccc3Cl)nc3ccccc23)cc(OC)c1,3%,·,·,·,·,-5%
N=C1/C(=C\c2coc3ccccc3c2=O)C(=O)N=C2SC=CN12,-23%,-6%,-13%,-21%[57.1 µM],-22,?
O=C(c1ccccc1)n1nnc2ccccc21,-9%,0%,6µM*,16%,9,3%
Cc1ccc(-c2nnn(CC(=O)N(CCO)C(C(=O)NC3CCCCC3)c3ccncc3)n2)o1 (centres undefined),-17%,-2%,34µM*,3%[57.1 µM],-4,-1%
CCOC(=O)c1c(NC(=O)c2cc(-c3cccc(O)c3)on2)sc(C(C)=O)c1C,-9%,-2%,-11%,1%,-26,2%
CN(C)c1ccc(Nc2ncnc3sc4c(c23)CCCC4)cc1,7%,·,·,·,·,-4%
Cn1cccc1/C=C1\SC(=Nc2ccc(O)cc2)NC1=O,4%,6%,-9%,-10%,-30,-10%
O=C(Nc1ccc2nccnc2c1)Nc1ccccc1Cl,?,-11%,24µM*,-24%,-7,-4%
O=C(Nc1ccccc1)C1=C(c2ccccc2)S(=O)(=O)CCS1(=O)=O,22µM*,·,5.3µM*,?,0,10%
COc1ccc(-c2cc(C(F)(F)F)nc(SCCC(=O)Nc3ccc(F)cc3F)n2)cc1,-9%,·,·,·,·,13%
O=C1c2cc(Cl)ccc2-c2c(O)cc(Cl)cc21,-2%,-1%,-4%,-21%,?,-6%
Cc1cc2oc(=O)cc(CN(C)Cc3ccccc3F)c2cc1Cl,24%,-2%,3%,-4%,12,5%
O=C(CCc1ccccc1)Nc1cccnc1,15%,8%,-4%,-1%,-1,-3%
COc1ccc(CC(=O)N2CC(=O)Nc3ccc(F)cc3C2c2ccccc2)cc1 (centres undefined),1%,·,·,·,·,-9%
Cc1nc(Nc2ccc(Cl)cc2)c2oc3ccccc3c2n1,?,8%,27µM*,6%,3,-6%

# From PubChem BioAssay
